Compound activity deposited in PubChem by National Center for Advancing Translational Sciences (NCATS).
This excerpt belongs to a sample that is enriched for hits.
Cycloheximide cs = Cycloheximide Counterscreen for Small Molecule Inhibitors of Shiga Toxin; cell reporter, cycloheximide protein synthesis inhibition counterscreen; max response, %; hit rate 12% among 300,000; AID 2314, 2010; in the data active = max response mostly above about 13%, no sharp cut-off; inactive = mostly below about 14%; also: read at 38.3 µM for the half of the compounds with a filed dose
Tb PYK inh = qHTS of Trypanosoma Brucei Inhibitors; pyruvate kinase (Trypanosoma brucei), Q57TT1; TbPYK enzyme, Kinase-Glo Plus ATP luminescence, 45 min; hit rate 0.12% among 410,000; Potency, µM (top dose mostly 76.8 µM), most hits filed as inhibitors; also: nearly all actives have a fitted effect of over 50% in size
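Assay buffer: 50 mM TEA pH 7.2, 100 mM KCl, 10 mM MgCl2, 0.05% BSA, 0.01% Tween-20. Pyruvate kinase from T. brucei plus substrate met compound, then ADP (130 uM final). Luminescence was read post 45 min RT.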
LmPK inh = qHTS Assay for Inhibitors of Leishmania Mexicana Pyruvate Kinase (LmPK). Q27686. purified LmPK, Kinase-Glo ATP luminescence, 1 h. Potency, µM (top dose mostly 57.5 µM), usual class: inhibitors. hit rate 0.37% among 290,000
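Purified LmPK (0.1 nM) with 0.5 mM PEP and 0.1 mM ADP in imidazole buffer pH 7.2 with MgCl2/KCl, 1 h at room temperature. ATP formed was read by luciferase luminescence and normalized to no-enzyme and uninhibited controls.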
Shiga toxin inh = A qHTS for Small Molecule Inhibitors of Shiga Toxin; Vero cells, Shiga toxin protein synthesis inhibition reporter; inhibition, % at 38.7 µM; hit rate 9.2% among 290,000; in the data active = inhibition mostly above about 28%, no sharp cut-off; inactive = mostly below about 43%
RE007 growth inh = qHTS Assay for Inhibitors of the HIV-1 protein Vpr; S. pombe RE007 Vpr strain, BacTiter-Glo ATP luminescence, 24 h; Potency, µM (titrated, usually from 92.2 µM), most hits filed as inhibitors; hit rate 0.21% among 360,000; active = well fitted falling curve with a large enough effect; inconclusive = small, poorly fitted or top-dose-only effect; inactive = no such curve, though single readings can be large or run the other way; also: nearly all actives have a fitted effect of over 50% in size
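Fission yeast strain RE007, carrying one chromosomally integrated HIV-1 vpr copy, was seeded at OD 0.01 in PMG+AL medium with 23 nL pinned compound. After 24 h at 30 °C and 99% humidity, viability was read by BacTiter-Glo luminescence.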
FBPA Giardia inh = qHTS Assay for Inhibitors of Fructose-1,6-bisphosphate Aldolase from Giardia Lamblia | purified Giardia FBPA | hit rate 0.71% among 290,000 | Potency, µM (top dose mostly 59.6 µM), hits mostly inhibitors | A8B2U2 | AID 2451, 2010; also: nearly all actives have a fitted effect of over 55% in size
Target sequence (A8B2U2 whole entry, looked up): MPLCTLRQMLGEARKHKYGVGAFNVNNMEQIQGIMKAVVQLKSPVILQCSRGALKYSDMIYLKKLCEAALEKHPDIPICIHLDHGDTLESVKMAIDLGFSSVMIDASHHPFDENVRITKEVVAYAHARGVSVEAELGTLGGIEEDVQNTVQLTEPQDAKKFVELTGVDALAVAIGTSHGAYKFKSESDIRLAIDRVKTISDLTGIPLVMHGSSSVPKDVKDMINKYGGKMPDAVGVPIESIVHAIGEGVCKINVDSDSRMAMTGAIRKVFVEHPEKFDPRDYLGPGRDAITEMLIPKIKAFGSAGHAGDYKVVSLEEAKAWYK
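Giardia FBPA (40 nM reagent) was preincubated 10 min at RT with compound (up to 57.5 uM final), then substrate plus GAPDH/TPI/NAD/arsenate coupling system with diaphorase/resazurin was added; resorufin fluorescence (525/598 nm) was read after 20 min.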
Hits are given with their value; – = inactive; ? = inconclusive; · = not tested or not shown; + = active, no number; [ ] = remark or other dose. Unless noted, calls follow the shape of the dose curve; as a rule, active = well fitted curve in the direction sought with a large enough effect; inconclusive = small, poorly fitted or top-dose-only effect, or another doubt; inactive = no such curve, though single readings can be large; an effect the other way counts as inactive or inconclusive.

SMILES	Cycloheximide cs	Tb PYK inh	LmPK inh	Shiga toxin inh	RE007 growth inh	FBPA Giardia inh
CCN(CC)c1cc(C)c2cc(NC(=O)/C=C/c3ccccc3Cl)ccc2n1	·	–	·	·	·	·
CCc1ccc2c(c1)C1(NN=C(c3cccc4ccccc34)S1)C(=O)N2 (stereo not drawn)	–	·	–	47.6	·	?
O=C(Nc1cnn(Cc2ccc(F)cc2)c1)c1cnccn1	17	–	–	–	–	–
CC[C@H](C)[C@H](NC(=O)[C@H](CCC(=O)O)NC(=O)CNC(=O)[C@@H](NC(=O)[C@@H]1CCCN1C(=O)[C@@H](NC(=O)[C@@H]1CCCN1C(=O)[C@@H]1CCCN1C(=O)[C@H](CC(N)=O)NC(=O)[C@H](CC(N)=O)NC(=O)[C@@H](NC(=O)[C@H](CCSC)NC(=O)[C@H](Cc1c[nH]c2ccccc12)NC(=O)CNC(=O)[C@@H](NC(=O)[C@H](CCC(N)=O)NC(=O)[C@@H](N)CCC(=O)O)[C@@H](C)CC)[C@@H](C)O)[C@@H](C)CC)C(C)C)C(=O)O	–	·	·	–	·	–
Cn1nc(C(=O)OCC(=O)NCCc2ccccc2)c2ccccc2c1=O	26.8	–	–	–	–	·
COc1ccc(C(=O)Nc2nc3n(n2)C(c2ccc(Cl)cc2)C=C(c2ccccc2)N3)cc1OC (stereo not drawn)	·	–	·	·	·	·
OCCCN=c1cc(-c2ccccc2)oc2ccc(Cl)cc12	35	–	–	97	–	–
O=C1NC(c2cccc3ccccc23)Nc2ccccc21 (stereo not drawn)	·	–	·	·	?	·
COc1ccc(C2Nc3ccccc3C(=O)N2c2ccc(C)cc2)cc1Cn1nc(C)c([N+](=O)[O-])c1C (stereo not drawn)	47	–	–	–	–	–
CC1CCC(Nc2nc3c(-c4cccc(C(F)(F)F)c4)nnn3c3ccccc23)CC1 (stereo not drawn)	·	–	·	·	·	·
COc1cccc2cc(-c3nnc(-c4ccccc4)o3)c(=O)oc12	39	–	–	87	–	–
N#CC1=C2SCN(Cc3ccco3)CN2C(=O)CC1c1cccc2ccccc12 (stereo not drawn)	–	?	–	–	–	?
CCc1nn(CCCC(=O)N2CCN(c3cc(Cl)ccc3C)CC2)c(=O)c2cc3occc3n12	·	–	·	·	·	·
CCOC(=O)c1cccc(NC(=O)C2CCN(S(=O)(=O)c3ccc4c(c3)oc(=O)n4C)CC2)c1	·	–	·	·	·	·
CC(=O)c1ccc(N/C=C\C(=O)c2ccc(C)cc2)cc1	53.5	–	–	111.9	–	–
COc1ccccc1NC(=O)CC(=O)Nc1ccccc1OC	–	–	–	–	–	–
Cc1nc(-c2ccc(S(=O)(=O)N3CCN(c4cccc(C(F)(F)F)c4)CC3)cc2)co1	·	–	·	·	·	·
COc1ccc(NC(=O)c2cc3ccccc3o2)cc1OC	45	–	–	62	–	–
Cc1cc(C(=O)Nc2cccc3cccnc23)ccc1[N+](=O)[O-]	–	–	–	–	–	–
CN(C)C=NC(=O)c1cc2c(n(-c3ccccc3)c1=O)CC(C)(C)CC2=O	·	–	·	·	·	·
Cc1sc(NC(=O)c2ccco2)nc1-c1ccc2c(c1)CC(C)N2C(=O)C1CC1 (stereo not drawn)	31	–	–	175	–	–
Cc1cc(=O)oc(C)c1C(=O)OCC(=O)c1ccc2ccccc2c1	30	–	–	52	–	–
COc1cccc(C(=O)N=c2sc3cc(S(C)(=O)=O)ccc3n2C)c1	28	–	–	80	–	–
COc1ccc(-c2nc3sc(CCNC(=O)C(=O)Nc4cccc(NC(C)=O)c4)c(C)n3n2)cc1	·	–	·	·	·	·
Cn1nc(C(=O)Nc2cccc(C(F)(F)F)c2)c2c1-c1ccccc1S(=O)(=O)C2	·	–	·	·	·	·
SMILES	Cycloheximide cs	Tb PYK inh	LmPK inh	Shiga toxin inh	RE007 growth inh	FBPA Giardia inh
CCN(c1cccc(C)c1)S(=O)(=O)c1nnc(NC(=O)C2CCCCC2)s1	·	–	·	·	·	·
CCC(=O)C(C(=O)OC)[C@H](CCc1ccccc1)NC(=O)OC (stereo partly drawn)	·	·	·	·	·	–
CCOc1ccc(CNc2ccc3c(c2)ncn3C(C)(C)C)cc1	24	–	–	40	·	–
COc1cc(NC(=O)c2cc3cc4cc(OC)ccc4nc3o2)cc(OC)c1	·	–	·	·	·	·
COc1cc(OC)cc(C(=O)Nc2ccc3oc(-c4ccccc4C)nc3c2)c1	·	–	·	·	·	·
CCS(=O)(=O)N1N=C(c2cccc(NS(C)(=O)=O)c2)CC1c1ccc(C)cc1 (stereo not drawn)	28	–	–[11.5 µM]	–	–	–
COC(=O)c1ccc2c(CCO)c[nH]c2c1	24.9	–	–	37.2	–	–
Nc1nc(CN2CCN(Cc3ccccc3)CC2)nc(Nc2ccccc2)n1	–	–	–	–	–	–
C=CCSc1n[nH]c(-c2ccc(OCCCC)cc2)n1	41.3	–	–	16.9	–	?
Cc1cnc(CNc2ccnc(-c3cccc(C#N)c3)n2)cn1	·	·	·	·	·	–
O=C(CNCc1ccccc1Cl)Nc1ccc2c(c1)OCCO2	45	–	–	87	–	?
O=C(O)CC/C(=N/NC(=O)c1cccs1)c1ccccc1	77	–	–	24	–	–
Cc1cc(C)cc(N(CC(=O)NCc2ccco2)C(=O)c2snc(C(N)=O)c2N)c1	33	–	–	36	–	–
C=CCn1c(C)cc(C(=O)COC(=O)c2n[nH]c(=O)c3ccccc23)c1C	·	–	·	·	–	·
O=C(CSc1nc2ccc(NC(=O)c3ccccc3C(=O)O)cc2s1)Nc1ccc(F)c([N+](=O)[O-])c1	–	–	–	30	–	–
CN1CCc2c(sc3c2C(=O)NC(c2ccccn2)N3)C1 (stereo not drawn)	21	–	–	–	–	?
COC(=O)[C@@H]1CC[C@H](C)[C@@H](c2ccc(C)cc2)N1C(=O)c1ccc(/C=N\O[C@@H](C)c2cc(-c3c(C)cc(C)cc3C)no2)cc1	·	·	·	·	·	–[12.9 µM]
S=c1[nH]nc(COc2ccccc2)n1C1CCCCC1	–	?	13µM	–	–	–
C=C1CCN(C(C)C(=O)OCc2ccc(C)cc2)S(=O)(=O)c2ccccc21 (stereo not drawn)	–	·	·	–	·	–
CCSc1nc2sc3c(c2c2[n+]1CC(CBr)O2)CCCC3 (stereo not drawn)	17.4	–	–	–	–	?
O=C(N/N=C/c1ccc(-c2ccccc2[N+](=O)[O-])o1)[C@H]1C[C@@H]1c1ccccc1	31	–	–	+	–	?
CC(=O)Nc1ccc2nc3c(=O)n(C)c(=O)n(C)c3nc2c1C	·	–	·	·	·	·
COc1ccc(OC)c(Cc2nnc(CCC(=O)NC(C3CC3)C3CC3)o2)c1	–	–	–	–	–	–
COc1ccc(CCNC(=O)C(=O)NCC(c2cccs2)S(=O)(=O)c2ccc(F)cc2)cc1 (stereo not drawn)	·	–	·	·	·	·
COc1ccc(NC(=O)Nc2cc(C)ccc2OC)cc1	24.3	–	–	–	–	–
SMILES	Cycloheximide cs	Tb PYK inh	LmPK inh	Shiga toxin inh	RE007 growth inh	FBPA Giardia inh
CCOc1cc(N2CCOCC2)c(OCC)cc1NC(=O)CN1CCCC(C)C1 (stereo not drawn)	15	–	–	–	–	–
Cc1cc(/C=C2\SC(=S)N(C)C2=O)c(C)n1-c1cccc(O)c1	59	–	–	107	–	–
Oc1ccc(Nc2nc(-c3ccc(O)cc3)cs2)cc1	54.2	–	–	80.3	–	–
O=C(CNCc1ccc(Cl)cc1)Nc1ccc2c(c1)OCCO2	–	–	–	–	–	?
COc1ccc(-c2noc(N(c3cccc(Cl)c3)c3nc(-c4ccc(OC)c(OC)c4)no3)n2)cc1OC	·	–	·	·	·	·
CCN(CC)S(=O)(=O)c1ccc(-c2cn3ccccc3n2)cc1	·	–	·	·	–	·
Cc1ccc(Cc2c(C)nc3c(-c4ccccc4)c(C)[nH]n3c2=O)cc1	·	–	·	·	·	·
